Hit rate of the full screen: of about 3,200 compounds, about 300 (9.4%) showed activity. Shown is part of a subset that was picked to be rich in actives. Unmarked numbers belong to inactive results.

The test deals with A673/TR/shEF. Nature of the test: cell viability (LOESS-normalised, relative to median of negative controls) (log2 ratio); higher = more viable cells (less compound effect), active = hit call of the paper (over 3 MAD below the median). The following applies: treatment time: 72 h. In short, it runs like this:
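Viability of A673/TR/shEF Ewing sarcoma cells was determined by CellTiter-Glo luminescence. The cells, at 1,500 per well in 384-well plates, were grown with or without doxycycline from 24 h before compound addition to switch on EWS-FLI1 shRNA knockdown, then exposed for three days to library compounds at two or more concentrations or to DMSO controls. Signals were LOESS-corrected plate by plate, normalised to the negative-control median and log2-transformed.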

The mark [1] stands for this setting: 0.25 µM, library screen: screen1, EWS-FLI1 expression: high (no doxycycline).
The mark [2] stands for this setting: 0.25 µM, library screen: screen1, EWS-FLI1 expression: low (doxycycline-induced shRNA knockdown).
The mark [3] stands for this setting: 2.5 µM, library screen: screen1, EWS-FLI1 expression: high (no doxycycline).
Setting [4] is: 2.5 µM, library screen: screen1, EWS-FLI1 expression: low (doxycycline-induced shRNA knockdown).
Setting [5] is: 0.025 µM, library screen: screen1, EWS-FLI1 expression: high (no doxycycline).
[6] abbreviates: 0.025 µM, library screen: screen1, EWS-FLI1 expression: low (doxycycline-induced shRNA knockdown).
The mark [7] stands for this setting: 0.25 µM, library screen: screen2, EWS-FLI1 expression: high (no doxycycline).
[8] abbreviates: 0.25 µM, library screen: screen2, EWS-FLI1 expression: low (doxycycline-induced shRNA knockdown).
[9] abbreviates: 2.5 µM, library screen: screen2, EWS-FLI1 expression: high (no doxycycline).
Setting [10] is: 2.5 µM, library screen: screen2, EWS-FLI1 expression: low (doxycycline-induced shRNA knockdown).
Setting [11] is: 25 µM, library screen: screen1, EWS-FLI1 expression: high (no doxycycline).
[12] abbreviates: 25 µM, library screen: screen1, EWS-FLI1 expression: low (doxycycline-induced shRNA knockdown).
Setting [13] is: 0.103 µM, library screen: screen3, EWS-FLI1 expression: high (no doxycycline).
[14] abbreviates: 0.103 µM, library screen: screen3, EWS-FLI1 expression: low (doxycycline-induced shRNA knockdown).
[15] abbreviates: 0.308 µM, library screen: screen3, EWS-FLI1 expression: high (no doxycycline).
Where [16] appears, read: 0.308 µM, library screen: screen3, EWS-FLI1 expression: low (doxycycline-induced shRNA knockdown).
The mark [17] stands for this setting: 0.926 µM, library screen: screen3, EWS-FLI1 expression: high (no doxycycline).
The mark [18] stands for this setting: 0.926 µM, library screen: screen3, EWS-FLI1 expression: low (doxycycline-induced shRNA knockdown).
Setting [19] is: 2.8 µM, library screen: screen3, EWS-FLI1 expression: high (no doxycycline).
Where [20] appears, read: 2.8 µM, library screen: screen3, EWS-FLI1 expression: low (doxycycline-induced shRNA knockdown).
Setting [21] is: 8.3 µM, library screen: screen3, EWS-FLI1 expression: high (no doxycycline).
Setting [22] is: 8.3 µM, library screen: screen3, EWS-FLI1 expression: low (doxycycline-induced shRNA knockdown).
[23] abbreviates: 25 µM, library screen: screen3, EWS-FLI1 expression: high (no doxycycline).
[24] abbreviates: 25 µM, library screen: screen3, EWS-FLI1 expression: low (doxycycline-induced shRNA knockdown).

For `CC(=O)O[C@H]1C[C@@H](OC(C)=O)C(C)(C)C2C[C@@H](OC(C)=O)[C@@]3(C)C4=CC(=O)OC(=O)[C@]4(C)CCC3[C@]21C` (stereo partly drawn), the “cell viability (log2)” value by setting is: under setting [1], 0.0349; under setting [2], 0.118; under setting [3], 0.174; under setting [4], 0.189.
With `CC1(C)C(=O)[C@@H]2C[C@@]3(O)C4=CC(=O)O[C@@H](c5ccoc5)[C@]4(C)CCC3C(C)(C2=O)[C@H]1CC(=O)O` (stereo partly drawn), the “cell viability (log2)” value under setting [1] is 0.0688, the “cell viability (log2)” value under setting [2] is 0.13, the “cell viability (log2)” value under setting [3] was 0.086 and the “cell viability (log2)” value under setting [4] is 0.0264.
With `O=C(O)c1ccc(OC2CSC2)cc1`, the “cell viability (log2)” value was -0.0489 under setting [1], 0.0317 under setting [2], 0.0805 under setting [3] and 0.0727 under setting [4].
Regarding `O=C1Nc2ccc(I)cc2/C1=C/c1cc(Br)c(O)c(Br)c1`, the “cell viability (log2)” value by setting is: under setting [5], 0.115; under setting [6], -0.011; under setting [1], 0.134; under setting [2], -0.0458; under setting [7], 0.275; under setting [8], 0.0983. Moreover, the “cell viability (log2)” value was 0.0489 under setting [3]; 0.0445 under setting [4]; 0.0633 under setting [9]; 0.123 under setting [10]; -0.0847 under setting [11]; 0.107 under setting [12].
Take `CN(C)c1ccc(/C=C2\C(=O)Nc3ccccc32)cc1`: the “cell viability (log2)” value under setting [5] is 0.182; the “cell viability (log2)” value under setting [6] is 0.00152; the “cell viability (log2)” value under setting [1] was 0.171; the “cell viability (log2)” value under setting [2] was 0.0583; the “cell viability (log2)” value under setting [7] was -1.84 (active); the “cell viability (log2)” value under setting [8] was -0.565 (active). In addition, the “cell viability (log2)” value was -0.163 (active) under setting [3]; 0.0499 under setting [4]; -2.61 (active) under setting [9]; -0.918 (active) under setting [10]; -0.158 (active) under setting [11]; 0.195 under setting [12].
As to `CC(C)N1C(=O)/C(=C/c2ccc(N(C)C)cc2)SC1=S`, the “cell viability (log2)” value is, setting by setting: under setting [1], 0.23; under setting [2], 0.276; under setting [3], 0.232; under setting [4], 0.349.
Regarding `O=C(O)CN(CC(=O)O)Cc1cc2c(cc1O)Oc1cc(O)c(CN(CC(=O)O)CC(=O)O)cc1C21OC(=O)c2ccccc21`, the “cell viability (log2)” value by setting is: under setting [1], 0.133; under setting [2], 0.0463; under setting [3], 0.15; under setting [4], 0.0168.
`COc1ccc(NC(=O)/C(=C/c2cccnc2)NC(=O)c2cccs2)cc1`: the “cell viability (log2)” value under setting [1] is 0.123, the “cell viability (log2)” value under setting [2] is 0.163, the “cell viability (log2)” value under setting [3] was 0.1 and the “cell viability (log2)” value under setting [4] is 0.101.
Taken in the same sequence, the figures for `Brc1ccc(CN2CCN(Cc3ccco3)CC2)cc1` were 0.0694, 0.0304, 0.0829 and -0.00775.
`CC1=C(C(=O)OC2CCCC2)C(c2coc3ccc(Cl)cc3c2=O)C2=C(CCCC2=O)N1` (stereo not drawn): the “cell viability (log2)” value reads like this: under setting [1], 0.123; under setting [2], 0.0763; under setting [3], 0.136; under setting [4], -0.0126.
Turning to `CC(C)c1c(O)ccc2c1CC[C@H]1C(C)(C)CCC[C@]21C`, the “cell viability (log2)” value by setting is: under setting [1], 0.0946; under setting [2], 0.115; under setting [3], 0.166; under setting [4], 0.269.
With `CCN(CC)C(=S)SSC(=S)N(CC)CC`, the “cell viability (log2)” value was 0.0335 under setting [13]; 0.117 under setting [14]; -1.42 (active) under setting [1]; -0.538 (active) under setting [2]; 0.112 under setting [7]; 0.121 under setting [8]. Also, the “cell viability (log2)” value is -0.158 under setting [15]; 0.0728 under setting [16]; -4.24 (active) under setting [17]; -2.11 (active) under setting [18]; -2.82 (active) under setting [3]; -1.78 (active) under setting [4]. The “cell viability (log2)” value runs as follows: under setting [9], -4.17 (active); under setting [10], -0.213 (active); under setting [19], -4.24 (active); under setting [20], -4.26 (active); under setting [21], -4.26 (active); under setting [22], -4.27 (active). Moreover, the “cell viability (log2)” value reads like this: under setting [23], -4.26 (active); under setting [24], -4.25 (active).
For the compound `Cc1cc(Cl)ccc1OCC(O)CN1CCN(C)CC1` (stereo not drawn), the “cell viability (log2)” value reads like this: under setting [1], 0.0377; under setting [2], 0.029; under setting [3], 0.0948; under setting [4], 0.184.
For the compound `N[C@@H](C=O)[C@@H](O)[C@H](O)[C@H](O)CO`, the “cell viability (log2)” value is, setting by setting: under setting [1], 0.0986; under setting [2], 0.0199; under setting [3], 0.192; under setting [4], 0.145.
Take `CN(C)CCC=C1c2ccccc2C=Cc2ccccc21`: the “cell viability (log2)” value was 0.131 under setting [1]; 0.0615 under setting [2]; 0.206 under setting [7]; 0.141 under setting [8]; 0.117 under setting [3]; 0.104 under setting [4]. Also, the “cell viability (log2)” value is, setting by setting: under setting [9], 0.126; under setting [10], 0.0683.
Take `CN(C)CC/C=C1\c2ccccc2COc2ccccc21`: the “cell viability (log2)” value is, setting by setting: under setting [1], 0.126; under setting [2], 0.129; under setting [7], 0.0848; under setting [8], 0.0467; under setting [3], 0.131; under setting [4], 0.118. Also, the “cell viability (log2)” value runs as follows: under setting [9], 0.142; under setting [10], 0.121.
For the compound `CN(C)CCC=C1c2ccccc2CCc2ccccc21`, the “cell viability (log2)” value reads like this: under setting [1], 0.0816; under setting [2], 0.086; under setting [7], -0.148 (active); under setting [8], 0.138; under setting [3], 0.144; under setting [4], 0.0763. Also, the “cell viability (log2)” value by setting is: under setting [9], 0.0454; under setting [10], 0.0908.
As to `COc1c(C2COc3cc4c(cc3C2=O)CC(O)C(C)(C)O4)ccc2c1CCC(C)(C)O2` (stereo not drawn), the “cell viability (log2)” value was 0.0719 under setting [1], 0.0278 under setting [2], 0.0883 under setting [3] and 0.0229 under setting [4].
As to `CNC(=O)CN(CCN(CCN(CC(=O)[O-])CC(=O)NC)CC(=O)[O-])CC(=O)[O-].O.[Gd+3]`, the “cell viability (log2)” value under setting [13] is 0.106; the “cell viability (log2)” value under setting [14] is -0.0293; the “cell viability (log2)” value under setting [15] is 0.00861; the “cell viability (log2)” value under setting [16] was 0.114; the “cell viability (log2)” value under setting [17] was 0.0946; the “cell viability (log2)” value under setting [18] was 0.0839. For the same compound, the “cell viability (log2)” value reads like this: under setting [19], 0.127; under setting [20], 0.127; under setting [21], 0.0841; under setting [22], 0.116; under setting [23], 0.0924; under setting [24], 0.134.

The record behind these values is the supplement of paper PMC6089552.
